# Mdm2-MdmX inh = inhibitors of human Mdm2/MdmX interaction | O15151+Q00987 | SaOS-2 split-luciferase Mdm2/MdmX complementation, luminescence | inhibition, % at 8 µM | actives 3% (n = 330,000) | AID 485346;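 active means inhibition of at least 50% at 8 µM in the primary screen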
# Target sequence (O15151 whole entry, looked up): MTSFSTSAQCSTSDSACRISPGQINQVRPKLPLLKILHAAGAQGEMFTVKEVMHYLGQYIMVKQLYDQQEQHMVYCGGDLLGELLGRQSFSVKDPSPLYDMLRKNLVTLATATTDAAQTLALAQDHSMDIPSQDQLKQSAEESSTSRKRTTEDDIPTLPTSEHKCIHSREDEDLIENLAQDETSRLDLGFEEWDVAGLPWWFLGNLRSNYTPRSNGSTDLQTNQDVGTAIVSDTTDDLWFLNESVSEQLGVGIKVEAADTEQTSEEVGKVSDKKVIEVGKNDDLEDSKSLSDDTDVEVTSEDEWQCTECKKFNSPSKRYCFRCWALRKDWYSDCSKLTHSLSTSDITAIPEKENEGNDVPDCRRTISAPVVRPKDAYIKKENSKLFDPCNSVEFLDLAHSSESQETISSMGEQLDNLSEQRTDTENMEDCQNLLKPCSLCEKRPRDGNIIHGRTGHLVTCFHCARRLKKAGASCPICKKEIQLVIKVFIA
# Target sequence (Q00987 whole entry, looked up): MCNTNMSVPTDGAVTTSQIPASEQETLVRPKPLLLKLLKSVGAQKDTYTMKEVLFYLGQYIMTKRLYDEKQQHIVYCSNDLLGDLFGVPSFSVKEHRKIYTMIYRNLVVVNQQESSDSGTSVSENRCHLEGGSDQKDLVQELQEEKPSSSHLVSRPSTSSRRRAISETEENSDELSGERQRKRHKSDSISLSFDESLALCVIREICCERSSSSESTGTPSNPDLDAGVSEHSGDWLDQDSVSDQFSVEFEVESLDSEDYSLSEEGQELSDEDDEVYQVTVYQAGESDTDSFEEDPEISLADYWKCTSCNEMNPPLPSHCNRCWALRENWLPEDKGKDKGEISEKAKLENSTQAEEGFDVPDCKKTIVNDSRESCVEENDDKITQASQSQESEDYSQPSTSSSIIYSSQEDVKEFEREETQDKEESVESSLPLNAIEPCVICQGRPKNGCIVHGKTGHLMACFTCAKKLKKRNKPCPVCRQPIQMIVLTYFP
# MPTP inh = inhibitors of mitochondrial permeability transition pore; isolated mouse mitochondria, Ca2+ swelling absorbance, 30 min; inhibition, % at 10 µM; actives 1.4% (n = 360,000);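 active means inhibition of 50% or more, scaled per plate between neutral and stimulator controls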;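 further: 0% = DMSO wells given calcium and 100% = 1 mM EGTA wells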
# GRIN3A LBD mod = NR3A (human) ligand-binding domain modulation; NR3A LBD differential scanning fluorimetry, Tm shift; 0% = protein alone, 100% = glycine-bound protein; AID 1259313; Tm shift relative to glycine control, % at 25 µM; actives 2.5% (n = 340,000);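 active means melting temperature shift of at least 10% of the positive control shift, at one fixed dose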
# Gli-Sufu block = antagonists of Gli-Sufu signaling | Sufu-KO-LIGHT fibroblasts, Gli luciferase reporter luminescence | actives 0.74% (n = 340,000) | inhibition, % at 5 µM;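 active means inhibition above about 55%, limit read from the data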;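 further: 0% = DMSO-treated cells and 100% = wells with medium but no cells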
# Beta apoptosis = blocks beta cell apoptosis. INS-1E cytokine-induced death, ATP luminescence, 48 h; percent of positive-control rescue, neutral wells zero. protection from apoptosis, % (no concentration beside the values). actives 0.8% (n = 300,000);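 active means Every replicate reaches about 75%, or at least half do and their mean reaches it too, limit read from the data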;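 further: 0% = cytokine-treated negative control wells and 100% = positive control rescue; higher means more ATP so stronger rescue from cytokine killing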
# CSC inhib = blocks cancer stem cells | AID 2717 | inhibition, % at 7.5 µM | cancer stem cell-like cells viability, luminescence | actives 1.1% (n = 300,000); in the data active means inhibition above about 75%; tested in HMLE shEcad cells
# Rh123 counter = Rhodamine 123 counter-screen of mitochondrial pore hits; shares compounds with MPTP inh; isolated mitochondria, membrane potential, Rhodamine 123 fluorescence; actives 78% (n = 5,000); inhibition, % at 10 µM; in the data active means inhibition above about 22%;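 further: 0% = DMSO vehicle and 100% = positive control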
# MPTP swell DR = dose response confirmation of mitochondrial permeability transition pore inhibitors; shares compounds with MPTP inh; isolated mitochondria swelling, absorbance; actives 58% (n = 780); AID 651561; IC50, µM; in the data active means IC50 below about 20 µM
# MPTP cs DR = MPTP inhibitor counter-screen activity, dose response; shares compounds with MPTP inh; isolated mitochondria counterscreen, fluorescence read-out; IC50, µM; actives 49% (n = 780); AID 651564; in the data active means IC50 below about 80 µM
# An asterisk follows results filed as active; i = inactive; . = no result given. Only some compounds are listed: those with a hit (about 6.6% of all), similar ones and a draw of the others.
SMILES,Mdm2-MdmX inh,MPTP inh,GRIN3A LBD mod,Gli-Sufu block,Beta apoptosis,CSC inhib,Rh123 counter,others
O=[N+]([O-])c1ccc(/C=N/Nc2ccc3ccccc3c2)o1,2.4,79.2*,21.2*,-31.2,9.2,32.3,32.2*,
CCCS(=O)(=O)NC(=O)C1(C)CCCN(C(=O)c2ccccc2C(F)(F)F)C1 (stereo not drawn),.,-0.4,.,.,.,.,.,
COc1ccc2c(c1)C(=O)Cc1ccccc1O2,13.6,5.8,1.3,9.0,4.1,5.1,.,
O=C(NCc1ccc(N2CCCC2=O)cc1)Nc1cccc(Cl)c1,-14.3,0.6,-1.0,4.0,9.8,19.5,.,
N#Cc1c(NC(=O)CSc2nc(N)cc(=O)[nH]2)sc2c1CCCCCC2,25.2,83.2*,-6.0,16.6,43.3,-13.5,59.2*,
CC1=CC(C)(C)Nc2ccc(OC(=O)c3cccnc3)cc21,21.7,-1.0,0.1,5.0,-6.3,24.6,.,
O=C(NCCCSc1ccccc1)c1cc(Cl)ccc1O,20.7,81.7*,11.8*,0.1,0.1,.,83.4*,
COCc1c(C#N)c(NCc2cc(OC)c(OC)c(OC)c2)nc(C)c1[N+](=O)[O-],31.0,75.4*,0.2,9.9,8.9,2.7,33.7*,
CCc1ccccc1NC(=O)Nc1ccc2c(c1)OCO2,-2.8,5.2,0.2,-25.1,2.7,4.5,.,
CCN(CC)S(=O)(=O)c1ccc(/C(O)=C(\C#N)c2nc3ccccc3n2C)cc1,18.5,-1.1,-7.1,-8.4,14.3,34.6,.,
COc1ccc(-n2c(SCCNCCO)nc3sc4c(c3c2=O)CCCC4)cc1,32.4,76.5*,0.6,2.0,0.5,-5.3,-19.8,MPTP swell DR=8.33*;MPTP cs DR=>80
CC(=O)Nc1c(Cl)cc2c(c1Cl)C(=O)c1ccccc1-2,.,0.4,0.4,-4.8,.,.,.,
CC(=O)Nc1cc(-c2cccc(N)c2)cn2c(-c3ccccc3)cnc12,.,-1.0,.,.,.,.,.,
Cc1ccc(NC(=S)Nc2ccc(OC(F)F)c(Cl)c2)cc1F,23.1,98.4*,32.0*,-4.9,2.0,32.8,87.1*,
O=C(Nc1cccc(Cl)c1)OCCN1CCN(Cc2ccccc2)CCC1=O,-15.8,93.3*,-2.5,-2.2,0.0,0.5,89.2*,
N/C(=N\OC(=O)Nc1ccc(Cl)cc1)c1ncc(C(F)(F)F)cc1Cl,26.9,56.1*,6.8,7.5,-4.5,.,112.7*,
COc1ccccc1NS(=O)(=O)c1cccs1,6.4,-2.0,-2.1,6.4,-3.6,-6.1,.,
S=C(NC1CCCCC1)N(CCc1nc2ccccc2[nH]1)C1CCCC1,32.2,65.4*,-6.5,9.6,8.2,2.3,79.0*,
Cc1cc(Nc2cccc(Br)c2)c2ccccc2n1,15.7,83.3*,-2.1,27.8,32.4,12.3,74.5*,
O=C(Nc1ccccc1F)Nc1ccccc1N1CCCCC1,9.0,16.7,-2.9,-7.9,6.9,-9.4,.,
CC(C)(C)CN1CCNC[C@H]1Cc1cccc2ccccc12,28.6,55.1*,-0.5,11.9,-1.3,5.1,-9.4,MPTP swell DR=7.13*;MPTP cs DR=66.3*
CC(CCc1ccccc1)NC(=O)COC(=O)c1cc(NS(=O)(=O)c2ccc(Cl)c([N+](=O)[O-])c2)ccc1O (stereo not drawn),21.6,99.6*,22.1*,3.6,.,.,88.8*,
CCn1c2ccccc2c2cc(NC(=O)CNCC3CCCO3)ccc21 (stereo not drawn),16.9,61.0*,2.0,8.5,-4.9,-12.7,-11.9,MPTP swell DR=i;MPTP cs DR=>80
COC(=O)CSc1nnc(CCc2ccccc2)n1C,-9.1,0.7,1.4,-7.7,8.0,30.2,.,
COc1ccc(NC(=S)Nc2ccc3nsnc3c2)cc1,13.8,59.9*,23.5*,37.0,1.9,11.3,77.6*,
SMILES,Mdm2-MdmX inh,MPTP inh,GRIN3A LBD mod,Gli-Sufu block,Beta apoptosis,CSC inhib,Rh123 counter,others
CCc1nc2ccc(C(=O)NCCCn3ccnc3)cn2c1N(C)CCC(C)C,.,0.4,.,.,.,.,.,
CCOc1cc(/C=C(\C#N)C(=O)Nc2ccc(S(N)(=O)=O)cc2)ccc1OCCN1CCOCC1,3.7,-0.4,2.2,-4.7,0.2,3.9,.,
Cc1ccc(/C=c2\sc3n(c2=O)CN(c2ccc(Br)cc2)CN=3)o1,22.9,-1.5,-0.7,-6.5,-0.6,42.9,.,
Cn1cccc1C1C=C(c2ccc(C(C)(C)C)cc2)Nc2ncnn21 (stereo not drawn),20.2,81.5*,8.5,13.0,127.1*,12.3,69.1*,
COCC(C)NC(=O)Cc1ccc(Cl)cc1 (stereo not drawn),11.0,-0.9,-1.0,-2.6,.,5.4,.,
CCN(Cc1ccccc1)S(=O)(=O)c1cn(C)cn1,-7.7,0.7,1.3,-42.9,-1.4,-0.6,.,
CCc1cccc(NC(=O)Nc2ccc3c(c2)OCO3)c1,-17.9,59.3*,1.4,-22.7,1.3,3.9,76.2*,
CCOC(=O)C(=N/O)/C(C)=N/NC(=O)C(=O)Nc1ccc(Cl)cc1,0.4,81.8*,-2.2,39.0,26.7,15.1,68.7*,
O=C(/C=C/c1cn(CC(O)CN2CCCCCC2)c2ccccc12)c1cccs1 (stereo not drawn),43.6,80.3*,-0.7,6.3,-4.6,-3.7,-20.9,
CC(=O)OC1CSC2c3ccccc3C(=O)N2Cc2sccc21 (stereo not drawn),11.3,0.9,-0.4,3.4,3.2,-10.3,.,
Cc1ccc(S(=O)(=O)N(CC(=O)Nc2cccnc2)c2ccccc2C)cc1,16.5,0.4,-2.0,30.2,-5.0,10.6,.,
CC(C(=O)Nc1ccccc1Br)N1c2cccc3cccc(c23)S1(=O)=O (stereo not drawn),13.3,-0.4,-2.7,0.7,2.2,-0.8,.,
CCNc1nc(NCC)nc(Oc2ccc(C(=O)OC)cc2)n1,15.6,1.1,-2.2,9.1,2.6,-4.9,.,
Cc1ccc(S(=O)(=O)N(CC(=O)Nc2ccc(Cl)c([N+](=O)[O-])c2)C2CCCCC2)cc1,38.6,91.0*,10.8*,-9.6,42.4,22.1,81.0*,
Cc1nn(-c2ccccc2)c2c1C(c1ccc(Cl)cc1)N(c1ccccc1)C(=O)N2 (stereo not drawn),10.7,2.4,-1.0,-6.5,-2.6,2.0,.,
CN1/C(=C\C=C(C#N)C#N)C(C)(C)c2ccccc21,5.1,3.6,3.2,1.0,4.4,-7.5,.,
CCC1(CC)SCCNC1=O,.,-4.1,0.5,1.2,.,.,.,
O=C(CSc1ccccc1)N/N=C/c1ccccc1O,42.3,-0.5,-5.9,8.2,-2.8,1.1,.,
Cc1cccc(C(=O)NC(=S)NNC(=O)c2cccs2)c1,39.0,53.5*,-7.1,-12.7,6.5,4.6,-12.2,
Oc1ccc(C[C@@H]2CNCCN2CCc2cccc3ccccc23)cc1,47.8,84.0*,-0.3,.,7.8,-16.7,-14.1,MPTP swell DR=14.5*;MPTP cs DR=>80
COc1ccc(CCN2CC(C(=O)OCC(=O)NC(C)c3cccc(Cl)c3)CC2=O)cc1OC (stereo not drawn),-22.0,0.1,-0.3,6.5,-2.3,.,.,

# Source: PubChem BioAssay
